Shown are actives, neighbours in structure and some others; about 4.6% of the full set was active somewhere.
D1 agonist: agonists of human D1 dopamine receptor | P21728 | HEK293 T-REx D1 cells, calcium flux, agonist mode | activation, % at 2 µM | 360,000 tested, 1% active; note: 0% is about no effect
Target sequence (P21728 whole entry, looked up): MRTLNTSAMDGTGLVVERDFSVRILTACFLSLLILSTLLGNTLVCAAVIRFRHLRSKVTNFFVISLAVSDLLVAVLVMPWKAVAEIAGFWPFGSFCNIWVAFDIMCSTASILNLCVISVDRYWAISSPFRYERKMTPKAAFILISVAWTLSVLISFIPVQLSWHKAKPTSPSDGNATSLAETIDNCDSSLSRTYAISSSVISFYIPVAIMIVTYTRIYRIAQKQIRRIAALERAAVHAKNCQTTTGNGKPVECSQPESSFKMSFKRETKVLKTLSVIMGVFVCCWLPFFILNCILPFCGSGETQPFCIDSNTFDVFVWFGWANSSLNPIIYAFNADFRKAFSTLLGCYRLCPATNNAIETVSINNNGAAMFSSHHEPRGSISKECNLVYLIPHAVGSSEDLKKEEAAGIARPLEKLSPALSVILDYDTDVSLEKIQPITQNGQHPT
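Inducible HEK293 T-REx D1 cells, force-coupled to calcium signalling, were plated at 4000 cells/well with tetracycline and held overnight at 30 C. After no-wash calcium dye loading, compound-evoked calcium rise over 180 s flagged agonists.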
D1 antag: blocks dopamine activation of the human D1 receptor; HEK293 TREx D1 cells, calcium flux, dopamine EC80; stronger effect = lower value; activity change, negative = inhibition, % at 10 µM; 360,000 tested, 3.2% active; in the data active = activity change below about -30%; note: % is set by controls: 0 for no effect and ±100 for the full control effect
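Allosteric or orthosteric antagonism assessed as attenuation of the calcium response to EC80 dopamine, added 180 s after compound, in induced HEK293 Trex D1 cells loaded with no-wash calcium dye.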
TRHR enhancer: allosterically enhances the human TRH receptor | AID 493056 | enhancement, % at 2 µM | TRHR cells, fluo-8 calcium fluorescence, EC20 TRH enhancement | P34981 | 360,000 tested, 0.66% active; in the data active = enhancement above about 30%; note: 0% is about no effect
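TRHR-expressing cells loaded with fluo-8 calcium dye were read kinetically (ex 480/em 530) during compound addition, then stimulated with an EC20 of TRH (10 nM final). Enhancement of the Gq-mediated intracellular calcium response was scored.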
D1 PAM: enhances dopamine response at the human D1 receptor | 360,000 tested, 0.036% active | potentiation, % at 10 µM | HEK293 TREx D1 cells, calcium flux, dopamine EC20 potentiation | AID 504651 | P21728; in the data active = potentiation above about 30%; note: 0% is about no effect
TRHR ag: activates the human TRH receptor; 360,000 tested, 0.18% active; TRHR cells, calcium flux fluo-8, FDSS agonist mode; activation, % at 2 µM; AID 493084; P34981; note: 0% is about no effect
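In this calcium-flux screen, cells bearing human TRHR are dye-loaded with fluo-8, baselined for 10 cycles, then exposed to library compounds; positive kinetic calcium responses during the agonist phase mark hits, with TRH as control.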
* = called active by the depositor; . = no result shown; ! = a repeat was not active. Cut-off read from the data, not from the text of the source, unless noted: active = activation above about 30%; inactive = the rest.

SMILES	D1 agonist	D1 antag	TRHR enhancer	D1 PAM	TRHR ag
CCn1c(=N)n(CC(O)COc2ccccc2)c2ccccc21 (stereo not given)	3.8	9.4	3.6	-1.9	-0.1
CCOC(=O)c1cc(-c2ccc(OC)cc2)n(CCC(=O)Nc2cccc(C(C)=O)c2)c1C	1.9	-4.5	-1.2	-5.3	0.3
COc1ccccc1-c1noc(-c2ccc(N3CCOCC3)c([N+](=O)[O-])c2)n1	2.6	-7.0	-5.3	-1.0	0.1
O=C(NCCc1ccc(Cl)cc1)c1ccc2c(c1)OCCO2	2.4	-36.7*	-8.5	-7.4	-1.3
COc1ccccc1OC(C)C(=O)N1CCC(Cc2ccccc2)CC1 (stereo not given)	3.3	-10.0	3.1	-6.8	-0.5
CN(c1ccc(C(=O)N2CCCCCC2)cc1)S(=O)(=O)c1ccc(Cl)cc1	17.2	-38.5*	-9.7	-8.0	-0.7
CCOc1ccc(Cl)cc1S(=O)(=O)n1nnc2ccccc21	3.1	-38.9*	-2.9	-2.7	-0.2
CCCCCCNC(=O)CC(c1ccccc1)c1cc(Br)ccc1O (stereo not given)	7.0	13.9	8.5	-1.6	-0.1
Cc1onc(-c2ccccc2)c1C(=O)OCC(=O)Nc1ccccc1	5.2	-11.5	14.8	1.3	0.4
Cc1[nH]c(C(=O)N/N=C/c2ccc(C(=O)O)cc2)c(C)c1C(=O)N/N=C/c1ccc(C(=O)O)cc1	0.8	-10.0	4.4	-3.0	-0.6
COc1ccc(OC)c(NC(=O)c2cnn(-c3ccc(C)cc3)c2C2CCNCC2)c1	-0.1	12.2	17.4	3.9	-0.9
COc1cccc(/C=N/NC(=O)c2[nH]c(C)c(C(=O)N/N=C/c3cccc(OC)c3O)c2C)c1O	-0.5	-77.3*	-4.3	-7.5	0.6
Fc1ccc(OCc2nc(-c3ccc(Br)o3)no2)c(F)c1	4.8	2.8	-3.6	-2.9	-0.6
COc1ccc(Cl)cc1NC(=O)CSc1cn(CC(=O)N2CCCCCC2)c2ccccc12	2.6	-2.4	-2.9	-3.4	-0.1
Cc1ccc(NC(=O)N(Cc2nc3ccccc3c(=O)[nH]2)Cc2cccs2)cc1	2.1	-45.9*	7.1	-7.7	0.5
Cn1nc(-c2ccc(OCC(=O)Nc3cccc(C(F)(F)F)c3)cc2)c2ccccc2c1=O	7.8	10.1	2.1	-4.5	0.3
CSc1ccc(CCNC(=O)Cn2c(C)c3cnn(-c4ccccc4)c(=O)c3c2C)cc1	0.6	-9.1	19.3	-3.4	-0.3
CS(=O)(=O)NCCNc1ncc(C(F)(F)F)cc1Cl	0.5	-31.8*	-2.8	-0.1	-0.2
CCOC(=O)c1c(C)[nH]c(C)c1S(=O)(=O)N1CCCC(C(=O)Nc2cccc(CC)c2)C1 (stereo not given)	4.3	3.5	1.4	-3.5	-0.3
CC(O)c1nc2ccccc2n1CCOc1ccccc1 (stereo not given)	42.8*	-46.1*	14.9	0.9	-0.6
N#C/C(=C\c1ccc(C(=O)O)cc1)c1ccccn1	-1.5	11.2	-0.4	-2.2	0.7
Cc1ccc(-c2ccc(=O)n(CC(=O)Nc3ccc(F)c(Cl)c3)n2)cc1C	0.8	19.6	-2.7	0.7	0.5
O=C(CNC(=O)c1ccc(C(F)(F)F)cc1)OC(C(=O)Nc1cc(C(F)(F)F)ccc1Cl)c1ccccc1 (stereo not given)	7.0	-12.0	-3.5	-0.7	1.9
Cc1cccc(C(=O)Nc2sc3c(c2C(=O)N2CCCCC2)CCC(C)C3)c1 (stereo not given)	0.2	-6.1	4.0	-0.5	-0.4
COc1nc(C)ccc1-c1noc(-c2cccs2)n1	2.2	-34.6*	-8.2	2.8	-1.0
SMILES	D1 agonist	D1 antag	TRHR enhancer	D1 PAM	TRHR ag
O=c1cc(-c2ccccc2)nc(Cc2c(Cl)cccc2Cl)[nH]1	3.6	29.9	31.2*	-0.6	0.7
O=C(Cn1c(=O)n2nc(-c3cccc(F)c3)nc2c2ccccc21)N1CCN(c2ccccc2F)CC1	12.4	.	8.4	23.8	-0.4
CCN(CC)S(=O)(=O)c1cc(C)c(C)cc1OCC(=O)NC1CCCC1	-0.2	-34.5*	2.2	-16.1	-0.6
CCOC(=O)c1ccc(NC(=O)CCc2nc(-c3ccc(Cl)cc3)no2)cc1	20.4	-19.2	11.3	-3.9	0.0
N#Cc1ccccc1NC(=O)CSC1=Nc2ccccc2C2CC=NN12 (stereo not given)	1.4	-7.2	4.0	-5.7	0.0
CN(c1cccc(NC(=O)CN(c2ccc(Cl)c(Cl)c2)S(=O)(=O)c2ccccc2)c1)S(C)(=O)=O	3.7	-9.9	5.2	7.2	0.0
O=C(Nc1ccc(C(=O)OCc2cc(=O)n3nc(C4CC4)sc3n2)cc1)c1cccc(F)c1	6.1	3.5	4.6	0.1	0.7
O=C(CNC(=O)c1ccc([N+](=O)[O-])cc1)OC(C(=O)Nc1cc(C(F)(F)F)ccc1Cl)c1ccccc1 (stereo not given)	5.1	33.6	-5.1	-1.4	1.7
Cc1ccc(C)c(C(=O)CSc2nc3cc(C(=O)NC4CCCC4)ccc3c(=O)n2CC2CCCO2)c1 (stereo not given)	4.4	-18.5	4.5	-3.7	0.0
Cc1ccc(C(=O)N2CCC(C(=O)c3ccc(Cl)cc3)CC2)cc1	5.6	-44.4*	-8.4	-7.3	-0.1
Cc1cccc(-c2cc(C(=O)O)c3c(-c4ccc(F)cc4)[nH]nc3n2)c1	5.4	-6.5	1.5	-1.2	0.1
CCOC(=O)C1(Cc2cccc(Cl)c2)CCCN(C(=O)c2cnn(CC)c2)C1 (stereo not given)	1.4	-38.5*	-1.6	-4.0	0.0
CCOC(=O)C1=C(O)/C(=C/c2cn(CC(=O)N3CCCC3)c3ccccc23)SC1=Nc1ccccc1	32.1*	-8.7	-1.3	-4.0	16.2
COc1cccc(CNc2nccn(-c3cc(C)cc(C)c3)c2=O)c1	3.4	-0.1	-4.8	-5.0	-0.3
OCC1CCCN(c2nc(CN3CCCCC3)nc3scc(-c4ccccc4)c23)C1 (stereo not given)	2.7	-9.6	4.1	-1.6	0.2
CCOc1ccc(NC(=O)CN(C)C(=O)c2cc(-c3cccs3)nn2-c2ccccc2)cc1OCC	0.7	-57.0*	-4.5	-3.9	-0.6
CCc1nc(SCC(=O)Nc2cccc3ccccc23)[nH]c(=O)c1C	-0.4	-17.7	-5.6	-8.5	-0.1
COc1ccccc1NC(=O)c1ccc(NC(=O)COC(=O)C(C)C)cc1	2.3	2.6	33.5*	-4.9	-0.5
CCCNC(=O)Cn1c(=O)/c(=C\c2ccc(-c3ccc([N+](=O)[O-])cc3)o2)s/c1=C\C(=O)C(C)(C)C	283.4*	-83.4*	-20.9	-7.0	98.0*
O=S(=O)(O)c1c(NS(=O)(=O)c2ccccc2)ccc2ccccc12	2.8	-35.9*	5.3	-6.8	1.6
COc1ccc(CCNc2ccc(N3C(=O)CC(C)C3=O)cc2[N+](=O)[O-])cc1OC (stereo not given)	16.6	-33.6*	-3.8	-7.0	0.3
O=C(Nc1ccc(N2CCOCC2)cc1)c1cccc(S(=O)(=O)N2CCCC2)c1	9.9	-0.9	0.7	1.4	0.1
O=C(NC(=S)NNC(=O)[C@H]1C[C@@H]1c1ccccc1)c1ccc(F)cc1	91.0*	-21.5	-4.3	-1.9	11.1
CC(C)CNC(=S)N1CCC(Cc2ccccc2)CC1	1.2	-35.8*	10.0	-2.8	0.0
CC(=O)Nc1ccc(S(=O)(=O)N(C)CC(=O)NC2=NCCS2)cc1	1.6	-31.1*	1.6	-8.3	0.3
CCO[C@@H]1OC(C(=O)NC2CC2)=C[C@H](c2ccc(Br)cc2)[C@H]1CCCO	3.1	10.7	-0.7	2.6	0.3
